Only some compounds are listed: those with a hit (about 7.3% of all), similar ones and a draw of the others.
SMN2 splice up: SMN2 splice variant enhancement | Potency, µM (highest dose often 46.1 µM), for inactives: at the top dose activity change, positive = activation, most hits filed as activators | HEK293 SMN2-luciferase splicing reporter, luminescence, 30-36 h | actives 2.8% (n = 210,000); further: % of control where 0% means no effect; nearly all actives have a fitted effect of over 55% in size
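qHTS luciferase splicing reporter: luminescence rises when SMN2 exon 7 is included in transfected HEK293 cells. Compound exposure lasted 30-36 h at 37C, with 4.5 mM final sodium butyrate as control, followed by a ONE-Glo read.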
uPA generation: blocks generation of uPA at the cell surface; cell surface uPA generation assay, qHTS; Potency, µM (doses to about 38.3 µM), for the others: at the highest dose activity change, negative = inhibition, most hits filed as inhibitors; actives 0.31% (n = 330,000); AID 540303; active means well fitted inhibition curve with a large enough effect; inconclusive means small, poorly fitted or top-dose-only effect; inactive means no such curve, though single readings can be large or run the other way; tested in mouse RAW 264.7 cells; further: on the % scale 0 is the no-effect control and ±100 the full control effect; nearly all actives have a fitted effect of over 55% in size
NPC1 promoter act: activates the NPC1 promoter. Huh7 NPC1 promoter luciferase reporter, 24 h. Potency, µM (doses to about 9.22 µM), without a hit: at the highest dose activation, usual class: activators. actives 2.4% (n = 320,000); further: % of control where 0% means no effect; nearly all actives have a fitted effect of over 60% in size
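Luminescence from an NPC1 promoter-driven luciferase reporter in stably transfected Huh7 cells was measured after 24 h compound treatment at 37 °C, followed by 10 min ambient incubation with luciferase detection reagent.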
FLuc modulator: inhibits or activates purified firefly luciferase, miR-21 counter-screen; purified FLuc, Km substrates, luminescence inhibition; Potency, µM (highest dose often 57.5 µM), without a hit: at the highest dose activity change, negative = inhibition, usual class: inhibitors; actives 6.9% (n = 360,000); AID 588342;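 further: plate controls were vehicle for no effect and reference inhibitor for full effect; nearly all actives have a fitted effect of over 55% in size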
Target sequence (P08659 whole entry, looked up): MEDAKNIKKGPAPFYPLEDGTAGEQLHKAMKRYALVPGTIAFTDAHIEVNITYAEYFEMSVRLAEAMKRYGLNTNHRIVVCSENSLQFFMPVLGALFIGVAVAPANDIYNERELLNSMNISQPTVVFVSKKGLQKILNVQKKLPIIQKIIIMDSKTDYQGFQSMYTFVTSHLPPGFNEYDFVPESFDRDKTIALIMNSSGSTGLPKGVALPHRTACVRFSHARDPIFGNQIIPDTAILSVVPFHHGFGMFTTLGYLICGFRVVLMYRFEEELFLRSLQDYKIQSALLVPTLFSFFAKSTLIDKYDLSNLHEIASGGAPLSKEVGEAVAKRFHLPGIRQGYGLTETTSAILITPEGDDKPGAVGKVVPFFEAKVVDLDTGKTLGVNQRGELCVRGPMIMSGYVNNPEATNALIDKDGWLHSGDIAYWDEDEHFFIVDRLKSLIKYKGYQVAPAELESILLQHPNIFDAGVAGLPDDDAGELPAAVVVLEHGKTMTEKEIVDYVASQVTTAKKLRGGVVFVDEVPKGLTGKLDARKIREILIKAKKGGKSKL
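Biochemical qHTS of compounds, final roughly 60 µM downward over six points, against 10 nM purified firefly luciferase using Km concentrations of substrates (10 uM D-luciferin, 10 uM ATP) in Tris acetate pH 7.5 buffer; luminescence output.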
ELG1 genotox: induces genotoxicity in HEK293T cells with luciferase-tagged ELG1 | HEK293T ELG1-luciferase reporter, luminescence, 16 h | Potency, µM (titrated, usually from 46 µM), inactives show at the top dose activity change, positive = activation, usual class: activators | actives 1.3% (n = 330,000); further: % of control where 0% means no effect; nearly all actives have a fitted effect of over 60% in size
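Screening used a luciferase reporter fused to human ELG1 in HEK293T cells. Luminescence was read on a CCD plate imager after 16 hr exposure and 30 min ONE-Glo incubation.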
Rab9 prom act: activators of Rab9 promoter. Huh7 Rab9 promoter-luciferase reporter, luminescence, 24 h. Potency, µM (series often up to 9.22 µM), without a hit: at the top dose activation, negative = inhibition, most hits filed as activators. actives 2.8% (n = 320,000). AID 485297; further: % of control where 0% means no effect; nearly all actives have a fitted effect of over 60% in size
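Luciferase signal after 10 min detection reagent at ambient indicates Rab9 promoter upregulation; stably transfected Huh7 cells were treated 24 h with compound in DMSO at 37 °C, 5% CO2.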
Numbers without * were called inactive; ? = inconclusive; · = no result shown; [ ] = dose if it differs, or a comment. Unless noted, the call rests on the fitted dose curve; in most records, active means well fitted curve in the direction sought with a large enough effect; inconclusive means small, poorly fitted or top-dose-only effect, or another doubt; inactive means no such curve, though single readings can be large; an effect the other way counts as inactive or inconclusive. Potency means the concentration at half of the fitted maximal effect.

SMILES	SMN2 splice up	uPA generation	NPC1 promoter act	FLuc modulator	ELG1 genotox	Rab9 prom act
CCCCc1nn2c(=O)cc(COC(=O)c3ccccc3NC(=O)c3cccc(C)c3)nc2s1	·	·	·	-5%	·	·
C[Si](C)(C)Cl	5%	·	·	·	·	·
Cc1cc(C)cc(-n2c(SCC(N)=O)nc3c([nH]c4ccccc43)c2=O)c1	·	·	·	0%	·	·
Cc1ccc(C)n1-c1ccc(C(=O)Nc2ccccc2F)cc1	·	-2%	?	?	?	?
COc1ccc(CNC(=S)NC2CCCCC2)cc1	·	1%	-2%	-5%	0%	5%
Cc1cccc(NC(=S)NNC(=O)c2ccco2)c1	19%	·	-3%	?	1%	1%
CNc1oc(/C=C/c2ccccc2)nc1C#N	11µM*	-6%	?	2.7µM*	?	3.2µM*
CCN(CC)S(=O)(=O)c1cc(C(=O)NC2CCCCC2)ccc1C	?	·	2.8µM*	7.6µM*	?	4µM*
Ic1ccc2c(c1)N(c1ccccc1)c1cc(Nc3ccc4nc5ccc(I)cc5[n+](-c5ccccc5)c4c3)ccc1N2	-11%[9.22 µM]	·	·	·	·	·
Cc1cc(C(=O)CSc2nnc(Cc3ccccc3)o2)c(C)n1Cc1ccc2c(c1)OCO2	-49%	1%	-6%	-22%	-6%	-6%
CCOC(=O)C1CCN(C(=O)COc2ccc3c(C)cc(=O)oc3c2)CC1	·	2%	0%	2%	3%	-1%
Cc1ccc(S(=O)(=O)NCC2CCC(C(=O)NCCc3ccccc3)CC2)cc1 (configuration not stated)	·	·	·	-5%	·	·
CC(=O)c1ccc(NC(=O)CCc2c(C)nc3cc(-c4ccc(Cl)cc4)nn3c2C)cc1	-21%	·	·	17µM*	·	·
O=C(Nc1ccc(N2CCOCC2)cc1)Nc1cnsn1	13µM*	-7%	?	17µM*	15%	?
COc1ccc(Cl)cc1NC(=O)c1ccc(CN2C(=O)CCn3nc(C)cc32)cc1	·	·	·	2%	·	·
O=C(O)c1ccc(N=Nc2c(O)[nH]c3ccc(Br)cc23)cc1	·	-16%	1.3µM*	11µM*	18µM*	?
CCN(CC)S(=O)(=O)c1cc(C(=O)Nc2ccc(Cl)cn2)ccc1C	1.6µM*	-10%	1.8µM*	2.4µM*	1.8µM*	1.6µM*
COC(=O)C1CCN(c2csc3ccc(Cl)cc3c2=O)CC1	·	·	·	7.6µM*	·	·
CN(c1ccc(O)cc1)S(=O)(=O)c1ccc2ccccc2c1	·	·	?	19µM*	?	4µM*
O=C(N/N=C/c1cn(Cc2ccccc2)c2ccccc12)c1cc(O)cc(O)c1	·	10%	-4%	24µM*	3%	-7%
COc1ccc(-c2csc(N3CCSCC3)n2)cc1	·	0%	?	?	?	?
Cc1ccccc1NC(=O)c1cc2ccccc2o1	·	-9%	4µM*	8.5µM*	7.3µM*	?
CCCCN1CC(c2nc3ccccc3n2CCCCOc2cc(C)ccc2C)CC1=O (configuration not stated)	·	·	·	-5%	·	·
COc1ccc(N/C=C/C(=O)c2sc(-c3ccccc3)nc2C)cc1	-14%	-11%	-2%	6.7µM*	-6%	-2%
Cc1ccc(CNC(=O)c2ccc3c(=O)[nH]c4c(C(=O)NCC5CCCO5)sc(=S)n4c3c2)cc1 (configuration not stated)	-5%	-1%	-2%	19µM*	-10%	1%
SMILES	SMN2 splice up	uPA generation	NPC1 promoter act	FLuc modulator	ELG1 genotox	Rab9 prom act
COc1cccc(OCc2cc(C(=O)NCc3ccccn3)no2)c1	·	1%	?	15µM*	16µM*	2.8µM*
COc1cccc(-c2nc(CCl)cs2)c1	-8%	-6%	-5%	27µM*	1%	6%
Cc1nc2ccccc2n1CCc1nc2c3ccccc3nc(SCc3ccc(F)cc3)n2n1	·	·	·	-2%	·	·
Cc1cc(C)nc(Nc2n[nH]c(-c3ccccc3Cl)n2)n1	14µM*	-14%	?	6.7µM*	?	?
COC(=O)Cc1c(C)c2ccc(OCc3nn[nH]n3)c(C)c2oc1=O	4%	·	-4%	?	3%	-1%
COc1ccc(N2CC(NC(=O)c3cccs3)CC2=O)cc1OC (configuration not stated)	·	·	·	1%	·	·
CC(C)N(Cc1ccccc1)C(=O)CN1C(=O)CSc2ccc(S(=O)(=O)N3CCCC3)cc21	·	·	·	-6%	·	·
Oc1cccc(/C=N/c2c(-c3ccco3)nc3ccccn23)c1	24%	-23%	?	6µM*	?	?
CC(=O)Nc1cccc(C(=O)N/N=C/c2cccc(C)n2)c1	·	5%	0%	?	4%	0%
COC(=O)N[C@@H](CCc1ccccc1)/C(C(=O)OC)=C(\C)NCc1ccccc1	12%	·	·	·	·	·
CC1=NN(C(N)=S)C(=O)C1N=Nc1ccc(O)cc1 (configuration not stated)	·	-15%	-11%	27µM*	9%	2%
Clc1ccc(Nc2nc3cccnc3s2)cc1	13µM*	-1%	2.8µM*	?	?	2.5µM*
O=S(=O)(c1ccc(Br)cc1)c1nnn2c1nc(Nc1cccc(C(F)(F)F)c1)c1sccc12	·	·	·	-4%	·	·
Cc1ccc(S(=O)(=O)N(C)C)cc1NC(=O)COC(=O)CCC1CCCC1	·	-6%	3%	-7%	5%	-3%
CN(C)c1ccc(-c2nc(-c3ccco3)no2)cc1[N+](=O)[O-]	·	·	·	-6%	·	·
Cc1ccc(C(=O)Nc2ccsc2C(=O)O)cc1	·	?	0.71µM*	2.7µM*	23µM*	0.45µM*

Screening results (PubChem BioAssay)
